Here are results for 24 compounds from PubChem BioAssay (EPA / NIEHS).

Calls of active or inactive are those of the source. How the source made its calls: active means hit-call score of the fitted dose curve at least 0.9, where 1 is the maximum; inactive means score below 0.9.

Experiment [1] has as its target Paired box protein Pax-6 (Homo sapiens) (UniProt P26367). The experiment is described as follows: ATG_Pax6_CIS: Attagene CIS-FACTORIAL HepG2 Assay for human Paired Box 6 (PAX6) (AID 2282956). Conditions: HepG2 CIS-FACTORIAL PAX6 reporter transcription, RNA readout; actives raise or lower the signal. The method, boiled down: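 Read-out is reporter transcript level, measured by RT-PCR with fluorescent primer extension and capillary electrophoresis after 24 h dosing of transfected HepG2 cells. Activity in either direction fitted relative to DMSO control.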

Experiment [2] can be described thus: ATG_PXRE_CIS: Attagene CIS-FACTORIAL HepG2 Assay for human Pregnane X Receptor Element (PXRE) (AID 2282957). Conditions: HepG2 Attagene CIS-FACTORIAL PXRE reporter, mRNA; actives raise or lower the signal. An outline of the steps: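 Fluorescent capillary electrophoresis of amplified reporter cDNA gave the signal, collected 24 h after dosing HepG2 cells that held transfected cis-element reporter constructs.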

A short description of experiment [3]: ATG_RORE_CIS: Attagene CIS-FACTORIAL HepG2 Assay for human RAR-related Orphan Receptor Element (RORE) (AID 2282959). The note with it: HepG2 Attagene cis-factorial RORE reporter, mRNA; actives raise or lower the signal. An outline of the steps:
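Cells were HepG2 carrying transfected cis-regulated reporter constructs, dosed for 24 hours. Total RNA was reverse-transcribed and reporter cDNA amplified, fluorescently labeled and sized by capillary electrophoresis. Activity was fitted bidirectionally relative to DMSO.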

Experiment [4] in a line: ATG_Sox_CIS: Attagene CIS-FACTORIAL HepG2 Assay for human SRY-box transcription factor (SOX) (AID 2282960). The note with it: HepG2 Attagene cis-factorial SOX reporter, mRNA; actives raise or lower the signal. The method, boiled down:
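Transient MRTU transfection of HepG2; 24 h compound incubation; TriZol RNA, oligo(dT) RT, PCR, 6-FAM primer extension, HpaI cut, CE. Bidirectional fit, DMSO = baseline.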

The target in experiment [5] is Transcription factor Sp1 (Homo sapiens) (UniProt P08047). The experiment is described as follows: ATG_Sp1_CIS: Attagene CIS-FACTORIAL HepG2 Assay for human Specificity Protein 1 (Sp1) (AID 2282961). The note with it: HepG2 Sp1 cis-reporter transcription, actives raise or lower the signal. An outline of the steps:
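Endogenous Sp1 activity was gauged in human liver HepG2 cells bearing transfected reporter units under a cis-regulating promoter. After 24 h dosing, reporter mRNA was quantified by RT-PCR with capillary electrophoresis, and activity fitted bidirectionally versus DMSO.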

Experiment [6] is described as follows: ATG_SREBP_CIS: Attagene CIS-FACTORIAL HepG2 Assay for human Sterol Regulatory Element Binding (SREBP) (AID 2282962). The note with it: HepG2 Attagene cis-factorial SREBP reporter, mRNA; actives raise or lower the signal. The method, boiled down:
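Endogenous SREBP activity read as cis-element-driven reporter transcript in transiently transfected HepG2, 24 h post-dosing; quantified via RT-PCR plus capillary electrophoresis of fluorescent fragments. Gain or loss of signal fitted relative to DMSO baseline.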

Experiment [7] concerns the target Signal transducer and activator of transcription 3 (Homo sapiens) (UniProt P40763). Nature of the experiment: ATG_STAT3_CIS: Attagene CIS-FACTORIAL HepG2 Assay for human Signal Transducer and Activator of Transcription 3 (STAT3) (AID 2282963). Conditions: HepG2, Attagene cis-factorial STAT3 reporter transcription; actives raise or lower the signal. An outline of the steps:
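Fluorescence intensity of 6-FAM-labelled reporter fragments, separated by capillary electrophoresis after RT-PCR, gave the signal. Cells were HepG2 transfected with cis-element reporter units and treated 24 h; fitting was bidirectional relative to DMSO.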

Experiment [8] can be described thus: ATG_TA_CIS: Attagene CIS-FACTORIAL HepG2 Assay for human TA Basal Promoter (AID 2282964). The note with it: HepG2 Attagene CIS-factorial TA basal promoter reporter; actives raise or lower the signal. An outline of the steps:
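HepG2 cells transiently transfected with multiplexed cis-promoter reporter units, dosed 24 h. Reporter mRNA measured by RT-PCR, 6-FAM labelling, HpaI digestion and capillary electrophoresis; bidirectional fit versus DMSO baseline, serving as background control.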

Experiment [9] in a line: ATG_TCF_b_cat_CIS: Attagene CIS-FACTORIAL HepG2 Assay for human T-Cell-Factor with beta-catenin (TCF/b-cat) (AID 2282965). The note with it: HepG2 TCF/beta-catenin cis-reporter transcription, actives raise or lower the signal. An outline of the steps: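 HepG2 cells transiently transfected with cis-promoter-driven multiplexed reporter units; reporter mRNA measured 24 h after dosing by RT-PCR, FAM labelling, HpaI digestion and capillary electrophoresis. Bidirectional fitting relative to DMSO baseline.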

Paired box protein Pax-6 (Homo sapiens), sequence (P26367 whole entry, looked up): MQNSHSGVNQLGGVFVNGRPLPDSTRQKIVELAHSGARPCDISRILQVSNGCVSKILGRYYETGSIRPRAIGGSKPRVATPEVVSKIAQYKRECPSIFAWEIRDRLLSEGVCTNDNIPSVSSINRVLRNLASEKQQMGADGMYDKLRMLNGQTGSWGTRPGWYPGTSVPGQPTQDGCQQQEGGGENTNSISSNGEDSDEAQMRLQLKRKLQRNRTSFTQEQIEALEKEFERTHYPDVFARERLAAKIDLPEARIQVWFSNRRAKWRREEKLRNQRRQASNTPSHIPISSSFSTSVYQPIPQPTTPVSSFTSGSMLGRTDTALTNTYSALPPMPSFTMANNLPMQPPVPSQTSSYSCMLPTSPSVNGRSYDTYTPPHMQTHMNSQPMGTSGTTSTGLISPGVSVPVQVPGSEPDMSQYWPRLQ
Transcription factor Sp1 (Homo sapiens), sequence (P08047 whole entry, looked up): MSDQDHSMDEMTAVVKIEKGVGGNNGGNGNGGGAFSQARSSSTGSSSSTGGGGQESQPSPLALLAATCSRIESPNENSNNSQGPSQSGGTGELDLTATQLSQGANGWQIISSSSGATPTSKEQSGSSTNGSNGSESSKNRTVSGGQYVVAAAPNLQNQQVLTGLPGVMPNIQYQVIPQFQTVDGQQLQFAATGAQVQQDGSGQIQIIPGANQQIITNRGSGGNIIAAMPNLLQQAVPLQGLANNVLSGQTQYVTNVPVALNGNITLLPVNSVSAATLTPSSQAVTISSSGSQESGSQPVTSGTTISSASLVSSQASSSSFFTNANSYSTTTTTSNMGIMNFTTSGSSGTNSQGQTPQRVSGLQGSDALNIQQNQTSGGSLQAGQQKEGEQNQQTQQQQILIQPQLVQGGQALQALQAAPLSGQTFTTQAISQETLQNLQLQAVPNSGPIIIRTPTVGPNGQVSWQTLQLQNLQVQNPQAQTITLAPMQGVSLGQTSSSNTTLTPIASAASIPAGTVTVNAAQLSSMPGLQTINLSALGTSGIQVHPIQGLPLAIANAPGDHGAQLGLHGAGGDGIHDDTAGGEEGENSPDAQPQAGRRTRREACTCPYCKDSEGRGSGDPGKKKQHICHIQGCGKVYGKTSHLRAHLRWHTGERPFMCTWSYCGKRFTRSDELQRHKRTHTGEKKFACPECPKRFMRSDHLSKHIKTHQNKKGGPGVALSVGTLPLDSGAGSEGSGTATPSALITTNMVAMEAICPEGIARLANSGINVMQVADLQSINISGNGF
Signal transducer and activator of transcription 3 (Homo sapiens), sequence (P40763 whole entry, looked up, the tested form may be a part): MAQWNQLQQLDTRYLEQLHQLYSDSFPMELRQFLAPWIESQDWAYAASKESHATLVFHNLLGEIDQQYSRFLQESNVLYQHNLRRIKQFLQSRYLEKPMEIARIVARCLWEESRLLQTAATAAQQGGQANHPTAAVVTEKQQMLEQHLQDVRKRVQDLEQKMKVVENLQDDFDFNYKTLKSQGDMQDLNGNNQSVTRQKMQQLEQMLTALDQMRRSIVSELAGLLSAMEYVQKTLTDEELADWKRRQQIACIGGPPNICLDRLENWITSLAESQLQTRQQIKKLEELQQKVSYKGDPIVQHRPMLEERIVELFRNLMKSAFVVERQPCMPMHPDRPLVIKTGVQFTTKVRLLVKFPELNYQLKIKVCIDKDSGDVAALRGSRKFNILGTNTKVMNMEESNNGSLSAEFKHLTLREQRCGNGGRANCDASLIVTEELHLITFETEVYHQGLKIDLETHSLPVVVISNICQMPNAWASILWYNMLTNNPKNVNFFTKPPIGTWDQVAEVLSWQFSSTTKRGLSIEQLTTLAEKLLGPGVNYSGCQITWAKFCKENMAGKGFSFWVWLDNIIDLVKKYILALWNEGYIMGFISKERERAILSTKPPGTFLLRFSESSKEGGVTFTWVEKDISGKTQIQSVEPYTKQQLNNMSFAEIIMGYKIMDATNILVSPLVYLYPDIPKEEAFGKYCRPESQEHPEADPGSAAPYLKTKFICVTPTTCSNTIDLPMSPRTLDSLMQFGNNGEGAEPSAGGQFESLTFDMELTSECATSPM

Regarding `O=C(O)CCCCCCCC(=O)O`, the compound was classed as inactive in experiment [1], in experiment [2], in experiment [3], in [4], in experiment [5] and in experiment [6]. Further, the compound was called inactive in experiment [7], in [8] and in experiment [9].

`CC(C)C[C@H]1C(=O)N2CCC[C@H]2[C@]2(O)O[C@](NC(=O)[C@@H]3C=C4c5cccc6[nH]c(Br)c(c56)C[C@H]4N(C)C3)(C(C)C)C(=O)N12`: the AC50 is 4.02 µM (active) in experiment [1]; 0.302 µM (active) in experiment [2]; 1.9 µM (active) in experiment [3]; 2.91 µM (active) in [5]; 3.09 µM (active) in experiment [8]; 4.37 µM (active) in experiment [9]. The compound was called inactive in experiment [4], in experiment [6] and in experiment [7].

Regarding `COCCCOc1ccnc(CS(=O)c2nc3ccccc3[nH]2)c1C` (stereo not drawn), the call in [1], in experiment [3], in [4], in experiment [5], in [6] and in [7] was inactive. The result in experiment [8] and in experiment [9] was inactive. Moreover, in experiment [2], the AC50 was 6.74 µM (active).

On to `CC(C)(C)C(=O)c1ccccc1`, for which the call in experiment [1], in experiment [3], in experiment [4], in experiment [5], in [6] and in [7] was inactive. The outcome in experiment [8] and in experiment [9] was inactive. In addition, the AC50 in experiment [2] is 53 µM (active).

As for `CC(C)c1ccc(C(C)C)cc1`, the compound was called inactive in [1], in [2], in experiment [3], in experiment [4], in experiment [5] and in experiment [7]. The compound was called inactive in experiment [8] and in experiment [9]. For the same compound, in [6], the half-maximal activity concentration (AC50) was 152 µM (active).

For `Clc1ccc2c(c1)C(N1CCNCC1)=Nc1ccccc1O2`, the AC50 in [1] was 41.1 µM (active). Further, the compound was called inactive in experiment [2], in [3], in experiment [4], in experiment [5], in experiment [6] and in experiment [7]. Besides, in [9], the compound was classed as inactive.

In the case of `O=C(O)c1ccc(C(=O)O)cc1`, the outcome in [1], in experiment [2], in [3], in [4], in experiment [5] and in experiment [6] was inactive. The compound was called inactive in experiment [7], in experiment [8] and in experiment [9].

For the compound `CC(CCO)CCCC(C)(C)O` (stereo not drawn), the result in experiment [1], in experiment [2], in experiment [3], in experiment [4], in [5] and in experiment [6] was inactive. For the same compound, the outcome in [7], in experiment [8] and in [9] was inactive.

Turning to `O=c1oc(=O)c2cc3c(=O)oc(=O)c3cc12`, the result in experiment [1], in [2], in experiment [3], in [4], in experiment [5] and in [6] was inactive. In addition, the outcome in experiment [7], in experiment [8] and in [9] was inactive.

For the compound `CCCCc1ccc(N)cc1`, the compound was classed as inactive in experiment [1], in experiment [2], in experiment [3], in [4], in experiment [5] and in experiment [6]. For the same compound, the result in experiment [7] and in experiment [8] was inactive. In addition, the half-maximal activity concentration (AC50) in [9] is 28.2 µM (active).

In the case of `CNC(=O)Oc1ccc2c(c1)[C@]1(C)CCN(C)[C@@H]1N2C`, the compound was classed as inactive in [1], in [3], in experiment [4], in experiment [5], in [6] and in experiment [7]. Besides, the compound was called inactive in experiment [9]. The AC50 in experiment [2] is 38 µM (active).

With `CC(CN1c2ccccc2Sc2ccccc21)N(C)C` (stereo not drawn), the AC50 in experiment [1] was 44 µM (active); in experiment [2] it was 5.52 µM (active); in experiment [9], 33.4 µM (active). Besides, the result in experiment [3], in experiment [4], in experiment [5], in [6], in experiment [7] and in experiment [8] was inactive.

For `CCCCCCCCCCN`, the outcome in experiment [1], in experiment [2], in experiment [3], in experiment [4], in experiment [5] and in experiment [6] was inactive. Further, the compound was classed as inactive in experiment [7], in [8] and in [9].

For the compound `O=C1NC(=O)c2ccccc21`, the result in [1], in experiment [3], in [4], in experiment [5], in experiment [6] and in [7] was inactive. In [9], the outcome was inactive. The AC50 in experiment [2] was 38.5 µM (active).

For the compound `C=C(C)[C@@H]1CC[C@@H](C)C[C@@H]1O`, the result in experiment [1], in experiment [2], in experiment [3], in [4], in experiment [5] and in experiment [6] was inactive. The compound was classed as inactive in experiment [7] and in experiment [9].

Turning to `C=C(C)C(=O)Nc1ccc(Cl)c(Cl)c1`, the compound was called inactive in experiment [1], in experiment [4], in experiment [5], in experiment [6], in [7] and in experiment [9]. The AC50 was 10.2 µM (active) in [2] and 27.2 µM (active) in [3].

Take `CC(C#N)(CCC(=O)O)N=NC(C)(C#N)CCC(=O)O` (stereo not drawn): the compound was called inactive in experiment [1], in [3], in experiment [4], in experiment [5], in experiment [6] and in experiment [7]. Also, the compound was called inactive in [8] and in experiment [9]. In addition, in [2], the AC50 is 26.2 µM (active).

For `CC(=O)OCc1ccc2c(c1)OCO2`, the call in experiment [1], in [3], in experiment [4], in [5], in experiment [6] and in [7] was inactive. Further, in experiment [9], the result was inactive. Besides, the AC50 in experiment [2] is 26.9 µM (active).

As for `CC1(C)[C@H]2CC[C@]1(C)[C@H](O)C2`, the compound was called inactive in experiment [1], in experiment [3], in experiment [4], in experiment [5], in experiment [6] and in [7]. The call in experiment [8] and in experiment [9] was inactive. The AC50 in [2] was 68.7 µM (active).

For `CC(C)(C#N)c1cc(Cn2cncn2)cc(C(C)(C)C#N)c1`, the compound was called inactive in [1], in experiment [3], in experiment [4], in experiment [5], in experiment [6] and in experiment [7]. The compound was classed as inactive in experiment [8] and in [9]. For the same compound, in [2], the AC50 is 14.8 µM (active).

For the compound `CC(C)=CCC/C(C)=C/COC=O`, the compound was classed as inactive in [1], in [2], in [3], in experiment [4], in experiment [5] and in experiment [6]. Also, the compound was called inactive in experiment [7], in experiment [8] and in experiment [9].

On to `CCCC[n+]1ccccc1`, for which the call in experiment [1], in experiment [2], in experiment [3], in experiment [4], in experiment [5] and in [6] was inactive. The result in experiment [7] and in experiment [9] was inactive.

`[Ca+2]`: the result in experiment [1], in [2], in experiment [3], in [4], in experiment [5] and in [6] was inactive. The call in experiment [8] and in experiment [9] was inactive.

As for `CCCC1CCC(=O)O1` (stereo not drawn), the compound was called inactive in experiment [1], in experiment [2], in [3], in experiment [4], in experiment [5] and in experiment [6]. Further, the outcome in [7], in [8] and in experiment [9] was inactive.

For orientation: AC50 means the concentration at which the activity in the assay is half-maximal.
